{"source": "the supplement of paper PMC12067093", "about": "“Discovery and optimisation of a covalent ligand for TRIM25 and its application to targeted protein ubiquitination” (Chemical Science, 2025)", "note": "The full data set covers some 21,000 targets. This sample favours those with the largest changes.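 Also: competitive chemoproteomic profiling in live THP-1 cells with an iodoacetamide desthiobiotin (IA-DTB) probe, comparing probe-labelled peptide intensities in compound-treated cells against DMSO-treated controls.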"}
{"compound": "CC1Cc2ccccc2N1C(=O)C1CCCN(C1)C(=O)CCl (mixture of isomers) [TRIM25 ligand 11 (diastereomer mixture)]", "assay": "probe-labelled cysteine peptide fold change vs DMSO (competition) (log2 fold change); higher = less target engagement (more negative = stronger competition)", "details": "10 µM; THP-1; incubation time: 4 h"}
{"target": "PDPR_Q8NCN5_357_LVNCPETFTPDMR (UniProt Q8NCN5)", "probe-labelled cysteine peptide fold change": -0.0721}
{"target": "NUP160_Q12769_1042_QLVVVLCER (UniProt Q12769)", "probe-labelled cysteine peptide fold change": 0.25}
{"target": "PCNA_P12004_135_LMDLDVEQLGIPEQEYSCVVK (UniProt P12004)", "sequence (P12004 whole entry, looked up)": "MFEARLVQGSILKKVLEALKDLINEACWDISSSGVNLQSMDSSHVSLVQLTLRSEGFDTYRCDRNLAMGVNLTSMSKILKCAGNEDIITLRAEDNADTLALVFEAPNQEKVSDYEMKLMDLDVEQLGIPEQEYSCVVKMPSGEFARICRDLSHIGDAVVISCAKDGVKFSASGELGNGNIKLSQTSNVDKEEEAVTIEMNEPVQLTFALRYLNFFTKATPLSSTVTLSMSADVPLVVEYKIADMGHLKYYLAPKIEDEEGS", "probe-labelled cysteine peptide fold change": -0.113}
{"target": "PARK7_Q99497_46_VTVAGLAGKDPVQCSR (UniProt Q99497)", "probe-labelled cysteine peptide fold change": -0.13}
{"target": "PDLIM1_O00151_286_HRHPECYVCTDCGTNLK (UniProt O00151)", "probe-labelled cysteine peptide fold change": 0.117}
{"target": "NFRKB_Q6P4R8_17_MDSLDHMLTDPLELGPCGDGHGTR (UniProt Q6P4R8)", "probe-labelled cysteine peptide fold change": -0.196}
{"target": "PDF_Q9HBH1_222_IIQHEMDHLQGCLFIDK (UniProt Q9HBH1)", "probe-labelled cysteine peptide fold change": -0.0352}
{"target": "NFIX_Q14938_6_MYSPYCLTQDEFHPFIEALLPHVR (UniProt Q14938)", "probe-labelled cysteine peptide fold change": 0.072}
{"target": "NCKIPSD_Q9NZQ3_138_QPNGVCR (UniProt Q9NZQ3)", "probe-labelled cysteine peptide fold change": -0.0933}
{"target": "PARP1_P09874_908_SANYCHTSQGDPIGLILLGEVALGNMYELK (UniProt P09874)", "probe-labelled cysteine peptide fold change": -0.146}
{"target": "OSBPL9_Q96SU4_577_SILTVPWVELGGECNINCSK (UniProt Q96SU4)", "probe-labelled cysteine peptide fold change": 0.311}
{"target": "NT5DC2_Q9H857_475_FSDLYMASLSCLLNYR (UniProt Q9H857)", "probe-labelled cysteine peptide fold change": 0.0123}
{"target": "OTX1_P32242_340_LNFNSPDCLDYK (UniProt P32242)", "probe-labelled cysteine peptide fold change": 0.161}
{"target": "OPLAH_O14841_1053_DIPLNQGCLAPVR (UniProt O14841)", "probe-labelled cysteine peptide fold change": -0.146}
{"target": "PCBP3_P57721_141_LVVPASQCGSLIGK (UniProt P57721)", "probe-labelled cysteine peptide fold change": -0.0567}
{"target": "OCIAD2_Q56VL3_106_VSYIGVCQSK (UniProt Q56VL3)", "probe-labelled cysteine peptide fold change": -0.0503}
{"target": "NPTX1_Q15818_89_CESQSTLDPGAGEAR (UniProt Q15818)", "sequence (Q15818 whole entry)": "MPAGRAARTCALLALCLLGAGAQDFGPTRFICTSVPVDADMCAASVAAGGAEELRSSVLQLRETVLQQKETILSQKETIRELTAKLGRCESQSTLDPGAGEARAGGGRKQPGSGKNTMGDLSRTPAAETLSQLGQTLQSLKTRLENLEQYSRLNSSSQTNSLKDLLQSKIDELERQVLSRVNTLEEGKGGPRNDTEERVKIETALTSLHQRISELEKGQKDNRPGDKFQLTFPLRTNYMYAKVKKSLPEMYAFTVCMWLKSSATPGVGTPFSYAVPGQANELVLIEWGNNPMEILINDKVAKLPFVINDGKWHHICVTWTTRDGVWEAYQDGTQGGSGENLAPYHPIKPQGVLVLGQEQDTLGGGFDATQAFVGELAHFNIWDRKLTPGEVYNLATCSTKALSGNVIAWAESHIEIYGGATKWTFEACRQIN", "probe-labelled cysteine peptide fold change": -0.269}
{"target": "NVL_O15381_431_FDREICLGIPDEASR (UniProt O15381)", "sequence (O15381 whole entry, looked up)": "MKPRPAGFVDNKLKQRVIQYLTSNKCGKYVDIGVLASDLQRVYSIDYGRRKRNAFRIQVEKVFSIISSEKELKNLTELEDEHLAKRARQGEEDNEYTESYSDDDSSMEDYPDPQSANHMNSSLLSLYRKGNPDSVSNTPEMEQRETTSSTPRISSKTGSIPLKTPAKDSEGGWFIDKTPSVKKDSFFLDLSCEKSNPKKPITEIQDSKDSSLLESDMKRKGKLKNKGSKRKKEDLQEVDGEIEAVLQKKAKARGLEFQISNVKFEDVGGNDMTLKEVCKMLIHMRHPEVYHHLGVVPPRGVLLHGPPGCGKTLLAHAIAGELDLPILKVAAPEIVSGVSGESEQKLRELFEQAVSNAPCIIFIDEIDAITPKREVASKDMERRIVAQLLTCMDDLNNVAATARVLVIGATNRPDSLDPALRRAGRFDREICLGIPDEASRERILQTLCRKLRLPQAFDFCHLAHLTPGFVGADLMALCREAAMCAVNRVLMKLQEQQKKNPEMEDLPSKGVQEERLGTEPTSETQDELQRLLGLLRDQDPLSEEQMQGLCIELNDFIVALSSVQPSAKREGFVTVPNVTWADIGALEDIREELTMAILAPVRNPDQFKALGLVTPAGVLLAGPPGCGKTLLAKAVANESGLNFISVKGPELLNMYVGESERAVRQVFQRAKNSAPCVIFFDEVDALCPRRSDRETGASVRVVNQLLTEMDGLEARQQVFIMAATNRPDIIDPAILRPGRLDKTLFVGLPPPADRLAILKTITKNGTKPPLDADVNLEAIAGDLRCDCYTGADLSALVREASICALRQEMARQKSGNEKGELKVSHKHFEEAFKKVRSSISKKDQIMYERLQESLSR", "probe-labelled cysteine peptide fold change": -0.0502}
{"target": "PARP14_Q460N5_1274_ECSQQAQQR (UniProt Q460N5)", "sequence (Q460N5 whole entry, looked up)": "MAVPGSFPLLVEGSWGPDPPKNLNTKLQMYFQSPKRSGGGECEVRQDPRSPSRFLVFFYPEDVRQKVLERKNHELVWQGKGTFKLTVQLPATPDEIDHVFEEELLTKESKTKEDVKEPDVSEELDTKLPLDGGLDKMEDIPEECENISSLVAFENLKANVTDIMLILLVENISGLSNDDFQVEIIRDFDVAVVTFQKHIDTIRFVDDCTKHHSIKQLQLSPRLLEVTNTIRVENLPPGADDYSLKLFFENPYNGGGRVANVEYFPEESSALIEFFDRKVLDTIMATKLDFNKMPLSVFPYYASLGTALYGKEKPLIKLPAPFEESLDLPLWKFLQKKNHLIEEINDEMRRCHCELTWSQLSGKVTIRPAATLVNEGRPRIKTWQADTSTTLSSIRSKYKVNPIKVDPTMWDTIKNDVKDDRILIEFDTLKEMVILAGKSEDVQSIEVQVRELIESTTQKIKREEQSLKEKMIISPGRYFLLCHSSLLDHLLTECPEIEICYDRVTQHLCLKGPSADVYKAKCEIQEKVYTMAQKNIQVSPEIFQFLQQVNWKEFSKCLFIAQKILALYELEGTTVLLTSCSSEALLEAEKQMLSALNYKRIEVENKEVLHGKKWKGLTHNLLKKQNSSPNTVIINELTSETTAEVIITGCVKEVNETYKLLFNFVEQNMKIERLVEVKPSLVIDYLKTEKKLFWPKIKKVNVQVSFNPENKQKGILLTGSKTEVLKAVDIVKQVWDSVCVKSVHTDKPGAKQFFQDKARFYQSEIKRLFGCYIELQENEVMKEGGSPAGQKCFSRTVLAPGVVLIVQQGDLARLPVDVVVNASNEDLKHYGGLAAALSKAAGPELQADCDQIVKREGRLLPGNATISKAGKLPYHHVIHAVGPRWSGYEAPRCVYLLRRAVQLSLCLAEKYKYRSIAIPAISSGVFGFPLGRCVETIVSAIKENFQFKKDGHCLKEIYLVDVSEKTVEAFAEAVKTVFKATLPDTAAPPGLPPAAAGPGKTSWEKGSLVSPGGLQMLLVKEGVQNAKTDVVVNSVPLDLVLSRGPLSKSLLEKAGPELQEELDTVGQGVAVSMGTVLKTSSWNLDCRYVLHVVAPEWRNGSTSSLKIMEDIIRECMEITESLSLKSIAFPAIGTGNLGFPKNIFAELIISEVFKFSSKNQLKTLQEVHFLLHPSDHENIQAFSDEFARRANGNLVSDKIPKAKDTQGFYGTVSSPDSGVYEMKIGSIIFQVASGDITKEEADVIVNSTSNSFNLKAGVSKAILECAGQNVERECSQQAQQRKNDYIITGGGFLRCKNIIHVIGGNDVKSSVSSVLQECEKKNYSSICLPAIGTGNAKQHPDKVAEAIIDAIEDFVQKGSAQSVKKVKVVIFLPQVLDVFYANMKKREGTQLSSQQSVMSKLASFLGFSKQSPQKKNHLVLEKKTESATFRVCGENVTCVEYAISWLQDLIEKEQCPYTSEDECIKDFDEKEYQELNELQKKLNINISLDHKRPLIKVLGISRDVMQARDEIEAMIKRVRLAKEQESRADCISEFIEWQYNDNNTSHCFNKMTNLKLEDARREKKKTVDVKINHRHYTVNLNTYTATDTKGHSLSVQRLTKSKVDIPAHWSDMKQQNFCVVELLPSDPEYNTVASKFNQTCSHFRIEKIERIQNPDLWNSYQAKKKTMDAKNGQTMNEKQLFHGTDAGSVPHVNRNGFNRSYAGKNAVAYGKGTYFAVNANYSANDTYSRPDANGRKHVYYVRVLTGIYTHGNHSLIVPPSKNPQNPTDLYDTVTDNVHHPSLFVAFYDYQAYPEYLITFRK", "probe-labelled cysteine peptide fold change": 0.0962}
{"target": "PDLIM7_Q9NR12_370_MTWHVHCFTCAACK (UniProt Q9NR12)", "sequence (Q9NR12 whole entry, looked up)": "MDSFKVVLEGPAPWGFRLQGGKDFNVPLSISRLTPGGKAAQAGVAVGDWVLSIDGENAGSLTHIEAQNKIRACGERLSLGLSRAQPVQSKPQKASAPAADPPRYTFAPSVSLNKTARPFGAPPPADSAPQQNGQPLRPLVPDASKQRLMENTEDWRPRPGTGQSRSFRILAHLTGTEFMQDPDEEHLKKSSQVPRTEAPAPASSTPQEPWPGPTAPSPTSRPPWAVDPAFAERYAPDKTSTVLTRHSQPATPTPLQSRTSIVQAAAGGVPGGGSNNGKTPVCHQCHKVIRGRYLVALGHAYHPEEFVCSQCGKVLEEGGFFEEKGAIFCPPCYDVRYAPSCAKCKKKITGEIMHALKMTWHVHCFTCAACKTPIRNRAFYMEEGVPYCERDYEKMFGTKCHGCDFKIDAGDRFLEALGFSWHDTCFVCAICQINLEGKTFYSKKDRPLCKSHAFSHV", "probe-labelled cysteine peptide fold change": -0.0568}
{"target": "NUDT4B_A0A024RBG1_28_AACLCFR<|>NUDT3_O95989_25_AACLCFR<|>NUDT10_Q8NFP7_24_AACLCFR<|>NUDT11_Q96G61_24_AACLCFR<|>NUDT4_Q9NZJ9_25_AACLCFR (UniProt Q9NZJ9+Q8NFP7+Q96G61+O95989)", "probe-labelled cysteine peptide fold change": 0.153}
{"target": "OSBPL1A_Q9BXW6_340_EDWLEAIEEHSAYSTHYCSQDQLTDEEEEDTVSAADLKK (UniProt Q9BXW6)", "probe-labelled cysteine peptide fold change": 0.199}
{"target": "PARP1_P09874_845_IEREGECQR (UniProt P09874)", "probe-labelled cysteine peptide fold change": -0.00747}
{"target": "PAICS_P22234_100_CGETAFIAPQCEMIPIEWVCR (UniProt P22234)", "sequence (P22234 whole entry, looked up)": "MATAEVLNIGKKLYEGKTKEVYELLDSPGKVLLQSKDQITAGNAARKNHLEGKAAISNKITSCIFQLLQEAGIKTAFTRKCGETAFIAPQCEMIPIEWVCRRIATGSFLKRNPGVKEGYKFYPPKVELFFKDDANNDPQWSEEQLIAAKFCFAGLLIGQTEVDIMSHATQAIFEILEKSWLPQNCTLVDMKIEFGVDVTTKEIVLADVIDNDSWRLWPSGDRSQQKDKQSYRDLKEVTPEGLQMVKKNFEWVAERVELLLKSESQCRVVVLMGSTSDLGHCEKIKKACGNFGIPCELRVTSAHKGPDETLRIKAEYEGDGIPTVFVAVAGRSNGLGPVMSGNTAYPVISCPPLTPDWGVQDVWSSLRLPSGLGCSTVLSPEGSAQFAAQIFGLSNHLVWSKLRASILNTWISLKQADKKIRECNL", "probe-labelled cysteine peptide fold change": 0.00496}
{"target": "NSUN5_Q96P11_308_YHEVHYILLDPSCSGSGMPSR (UniProt Q96P11)", "sequence (Q96P11 whole entry, looked up)": "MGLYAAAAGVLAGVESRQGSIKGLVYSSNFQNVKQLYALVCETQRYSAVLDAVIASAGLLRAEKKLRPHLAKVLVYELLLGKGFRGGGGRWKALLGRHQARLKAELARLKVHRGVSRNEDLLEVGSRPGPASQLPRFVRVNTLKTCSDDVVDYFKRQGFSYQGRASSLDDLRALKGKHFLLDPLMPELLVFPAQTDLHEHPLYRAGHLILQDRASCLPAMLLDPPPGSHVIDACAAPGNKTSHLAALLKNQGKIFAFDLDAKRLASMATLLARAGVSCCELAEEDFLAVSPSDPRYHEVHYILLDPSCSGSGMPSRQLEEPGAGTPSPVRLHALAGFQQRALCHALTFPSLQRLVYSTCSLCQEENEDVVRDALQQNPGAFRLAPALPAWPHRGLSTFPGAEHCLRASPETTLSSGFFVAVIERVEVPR", "probe-labelled cysteine peptide fold change": -0.725}
{"target": "ORC3_Q9UBD5_158_LISQLMDCCVDIK (UniProt Q9UBD5)", "probe-labelled cysteine peptide fold change": -0.0854}
{"target": "NOC4L_Q9BVI4_509_KGPEPVPLEFIPAQGLLGRPGELCAQHFTLS (UniProt Q9BVI4)", "probe-labelled cysteine peptide fold change": 0.0196}
{"target": "NUP160_Q12769_529_NLQQEFWCK (UniProt Q12769)", "probe-labelled cysteine peptide fold change": 0.248}
{"target": "NPM1_P06748_21_MEDSMDMDMSPLRPQNYLFGCELK (UniProt P06748)", "probe-labelled cysteine peptide fold change": -0.279}
{"target": "NOL10_Q9BSC4_147_DFSYHYPSCDLYFVGASSEVYR (UniProt Q9BSC4)", "probe-labelled cysteine peptide fold change": -0.459}
{"target": "PDS5B_Q9NTI5_732_YAIHCIHAIFSSK (UniProt Q9NTI5)", "probe-labelled cysteine peptide fold change": -0.00231}
{"target": "NDUFV2_P19404_135+140_YHIQVCTTTPCMLR (UniProt P19404)", "probe-labelled cysteine peptide fold change": 0.0444}
{"target": "NECAP2_Q9NVZ3_11_MEESGYESVLCVKPDVHVYR (UniProt Q9NVZ3)", "sequence (Q9NVZ3 whole entry)": "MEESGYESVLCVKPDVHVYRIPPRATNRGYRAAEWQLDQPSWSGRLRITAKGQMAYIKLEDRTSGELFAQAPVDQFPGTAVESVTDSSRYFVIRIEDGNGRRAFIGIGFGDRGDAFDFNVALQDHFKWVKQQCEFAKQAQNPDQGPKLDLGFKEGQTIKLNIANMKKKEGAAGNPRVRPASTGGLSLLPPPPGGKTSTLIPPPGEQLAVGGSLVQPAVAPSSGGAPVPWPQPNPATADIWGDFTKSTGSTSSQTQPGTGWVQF", "probe-labelled cysteine peptide fold change": -0.174}
{"target": "PDCD2L_Q9BRP1_191_LQDAVLGAAHPVPPGLPLFLPYYICVADEDDYRDFVNLDHAHSLLR (UniProt Q9BRP1)", "probe-labelled cysteine peptide fold change": -0.928}
{"target": "PABPC4_Q13310-3_488_VGSECPDR (UniProt Q13310)", "probe-labelled cysteine peptide fold change": -0.118}
{"target": "NSD2_O96028_1102_KGEFVNEYVGELIDEEECMAR (UniProt O96028)", "probe-labelled cysteine peptide fold change": -0.163}
{"target": "PACSIN2_Q9UNF0_465_MEDEDEQGWCK (UniProt Q9UNF0)", "probe-labelled cysteine peptide fold change": 0.118}
{"target": "OSGEP_Q9NPF4_160_IFGETIDIAVGNCLDR (UniProt Q9NPF4)", "probe-labelled cysteine peptide fold change": 0.0104}
{"target": "P4HB_P07237_397+400_NVFVEFYAPWCGHCK (UniProt P07237)", "probe-labelled cysteine peptide fold change": -0.122}
{"target": "NUTF2_P61970_80_IQHSITAQDHQPTPDSCIISMVVGQLKADEDPIMGFHQMFLLK (UniProt P61970)", "probe-labelled cysteine peptide fold change": -0.758}
{"compound": "CC1Cc2ccccc2N1C(=O)C1CCCN(C1)C(=O)CCl (mixture of isomers) [TRIM25 ligand 11 (diastereomer mixture)]", "assay": "probe-labelled cysteine peptide fold change vs DMSO (competition) (log2 fold change); higher = less target engagement (more negative = stronger competition)", "details": "50 µM; THP-1; incubation time: 4 h"}
{"target": "PDPR_Q8NCN5_357_LVNCPETFTPDMR (UniProt Q8NCN5)", "probe-labelled cysteine peptide fold change": 0.18}
{"target": "NUP160_Q12769_1042_QLVVVLCER (UniProt Q12769)", "probe-labelled cysteine peptide fold change": 0.0629}
{"target": "PCNA_P12004_135_LMDLDVEQLGIPEQEYSCVVK (UniProt P12004)", "probe-labelled cysteine peptide fold change": 0.0916}
{"target": "PARK7_Q99497_46_VTVAGLAGKDPVQCSR (UniProt Q99497)", "probe-labelled cysteine peptide fold change": -0.213}
{"target": "PDLIM1_O00151_286_HRHPECYVCTDCGTNLK (UniProt O00151)", "probe-labelled cysteine peptide fold change": 0.192}
{"target": "NFRKB_Q6P4R8_17_MDSLDHMLTDPLELGPCGDGHGTR (UniProt Q6P4R8)", "probe-labelled cysteine peptide fold change": -1.37}
{"target": "PDF_Q9HBH1_222_IIQHEMDHLQGCLFIDK (UniProt Q9HBH1)", "probe-labelled cysteine peptide fold change": 0.0675}
{"target": "NFIX_Q14938_6_MYSPYCLTQDEFHPFIEALLPHVR (UniProt Q14938)", "probe-labelled cysteine peptide fold change": -0.567}
{"target": "NCKIPSD_Q9NZQ3_138_QPNGVCR (UniProt Q9NZQ3)", "probe-labelled cysteine peptide fold change": -0.32}
{"target": "PARP1_P09874_908_SANYCHTSQGDPIGLILLGEVALGNMYELK (UniProt P09874)", "probe-labelled cysteine peptide fold change": -0.761}
{"target": "OSBPL9_Q96SU4_577_SILTVPWVELGGECNINCSK (UniProt Q96SU4)", "probe-labelled cysteine peptide fold change": 0.198}
{"target": "NT5DC2_Q9H857_475_FSDLYMASLSCLLNYR (UniProt Q9H857)", "probe-labelled cysteine peptide fold change": 0.0662}
{"target": "OTX1_P32242_340_LNFNSPDCLDYK (UniProt P32242)", "probe-labelled cysteine peptide fold change": -0.0204}
{"target": "OPLAH_O14841_1053_DIPLNQGCLAPVR (UniProt O14841)", "probe-labelled cysteine peptide fold change": 0.136}
{"target": "PCBP3_P57721_141_LVVPASQCGSLIGK (UniProt P57721)", "probe-labelled cysteine peptide fold change": -0.121}
{"target": "OCIAD2_Q56VL3_106_VSYIGVCQSK (UniProt Q56VL3)", "probe-labelled cysteine peptide fold change": 0.116}
{"target": "NPTX1_Q15818_89_CESQSTLDPGAGEAR (UniProt Q15818)", "probe-labelled cysteine peptide fold change": 0.111}
{"target": "NVL_O15381_431_FDREICLGIPDEASR (UniProt O15381)", "probe-labelled cysteine peptide fold change": 0.0728}
{"target": "PARP14_Q460N5_1274_ECSQQAQQR (UniProt Q460N5)", "probe-labelled cysteine peptide fold change": -0.0412}
{"target": "PDLIM7_Q9NR12_370_MTWHVHCFTCAACK (UniProt Q9NR12)", "probe-labelled cysteine peptide fold change": 0.119}
{"target": "NUDT4B_A0A024RBG1_28_AACLCFR<|>NUDT3_O95989_25_AACLCFR<|>NUDT10_Q8NFP7_24_AACLCFR<|>NUDT11_Q96G61_24_AACLCFR<|>NUDT4_Q9NZJ9_25_AACLCFR (UniProt Q9NZJ9+Q8NFP7+Q96G61+O95989)", "probe-labelled cysteine peptide fold change": 0.0838}
{"target": "OSBPL1A_Q9BXW6_340_EDWLEAIEEHSAYSTHYCSQDQLTDEEEEDTVSAADLKK (UniProt Q9BXW6)", "probe-labelled cysteine peptide fold change": -0.153}
{"target": "PARP1_P09874_845_IEREGECQR (UniProt P09874)", "probe-labelled cysteine peptide fold change": 0.129}
{"target": "PAICS_P22234_100_CGETAFIAPQCEMIPIEWVCR (UniProt P22234)", "probe-labelled cysteine peptide fold change": 0.1}
{"target": "NSUN5_Q96P11_308_YHEVHYILLDPSCSGSGMPSR (UniProt Q96P11)", "probe-labelled cysteine peptide fold change": -0.0597}
{"target": "ORC3_Q9UBD5_158_LISQLMDCCVDIK (UniProt Q9UBD5)", "probe-labelled cysteine peptide fold change": -0.134}
{"target": "NOC4L_Q9BVI4_509_KGPEPVPLEFIPAQGLLGRPGELCAQHFTLS (UniProt Q9BVI4)", "probe-labelled cysteine peptide fold change": -0.199}
{"target": "NUP160_Q12769_529_NLQQEFWCK (UniProt Q12769)", "probe-labelled cysteine peptide fold change": 0.177}
{"target": "NPM1_P06748_21_MEDSMDMDMSPLRPQNYLFGCELK (UniProt P06748)", "probe-labelled cysteine peptide fold change": -0.642}
{"target": "NOL10_Q9BSC4_147_DFSYHYPSCDLYFVGASSEVYR (UniProt Q9BSC4)", "probe-labelled cysteine peptide fold change": -0.299}
{"target": "PDS5B_Q9NTI5_732_YAIHCIHAIFSSK (UniProt Q9NTI5)", "probe-labelled cysteine peptide fold change": 0.0228}
{"target": "NDUFV2_P19404_135+140_YHIQVCTTTPCMLR (UniProt P19404)", "probe-labelled cysteine peptide fold change": -0.234}
{"target": "NECAP2_Q9NVZ3_11_MEESGYESVLCVKPDVHVYR (UniProt Q9NVZ3)", "probe-labelled cysteine peptide fold change": -0.048}
{"target": "PDCD2L_Q9BRP1_191_LQDAVLGAAHPVPPGLPLFLPYYICVADEDDYRDFVNLDHAHSLLR (UniProt Q9BRP1)", "probe-labelled cysteine peptide fold change": 0.29}
{"target": "PABPC4_Q13310-3_488_VGSECPDR (UniProt Q13310)", "probe-labelled cysteine peptide fold change": -0.166}
{"target": "NSD2_O96028_1102_KGEFVNEYVGELIDEEECMAR (UniProt O96028)", "probe-labelled cysteine peptide fold change": -0.0932}
{"target": "PACSIN2_Q9UNF0_465_MEDEDEQGWCK (UniProt Q9UNF0)", "probe-labelled cysteine peptide fold change": 0.00577}
{"target": "OSGEP_Q9NPF4_160_IFGETIDIAVGNCLDR (UniProt Q9NPF4)", "probe-labelled cysteine peptide fold change": -0.0314}
{"target": "P4HB_P07237_397+400_NVFVEFYAPWCGHCK (UniProt P07237)", "probe-labelled cysteine peptide fold change": -0.34}
{"target": "NUTF2_P61970_80_IQHSITAQDHQPTPDSCIISMVVGQLKADEDPIMGFHQMFLLK (UniProt P61970)", "probe-labelled cysteine peptide fold change": -0.409}
